Rows were chosen to be rich in hits. Some 4.6% of all compounds tested hit in one or more screens of this group.
D1 ag: Allosteric Agonists of the Human D1 Dopamine Receptor: qHTS; AID 504660, 2011; HEK293 T-REx D1 cells, calcium flux, agonist mode; activation, % at 2 µM; hit rate 1% among 360,000; note: 0% is about no effect
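Agonism was scored from calcium flux recorded over 180 s (1 read/s) after pintool compound addition, following a 10-cycle baseline. Cells were inducible force-coupled HEK293 TREx D1, plated overnight at 30 C and loaded with no-wash calcium dye.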
D1 antagonist: Antagonist of Human D 1 Dopamine Receptor: qHTS; D(1A) dopamine receptor (Homo sapiens), P21728; HEK293 TREx D1 cells, calcium flux, dopamine EC80; hits give low values; activity change, negative = inhibition, % at 10 µM; hit rate 3.2% among 360,000; AID 504652, 2011; in the data active = activity change below about -30%; note: % is set by controls: 0 for no effect and ±100 for the full control effect
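Compound effects on dopamine-evoked calcium signalling were measured in tetracycline-induced HEK293 Trex D1 cells. Dopamine at EC80 followed a 180 s compound pre-read, and fluorescence was tracked kinetically for 180 s more.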
D1 potentiator: Potentiators of Human D1 Dopamine Receptor: qHTS; D(1A) dopamine receptor (Homo sapiens), P21728; HEK293 TREx D1 cells, calcium flux, dopamine EC20 potentiation; potentiation, % at 10 µM; hit rate 0.036% among 360,000; AID 504651, 2011; in the data active = potentiation above about 30%; note: 0% is about no effect
TRHR enhancer: qHTS for Small Molecule Agonists and Allosteric Enhancers of Human TRH Receptor: Primary Screen for Enhancers; Thyrotropin-releasing hormone receptor (Homo sapiens), P34981; TRHR cells, fluo-8 calcium fluorescence, EC20 TRH enhancement; enhancement, % at 2 µM; hit rate 0.66% among 360,000; in the data active = enhancement above about 30%; note: 0% is about no effect
Target sequence (P34981 whole entry, looked up): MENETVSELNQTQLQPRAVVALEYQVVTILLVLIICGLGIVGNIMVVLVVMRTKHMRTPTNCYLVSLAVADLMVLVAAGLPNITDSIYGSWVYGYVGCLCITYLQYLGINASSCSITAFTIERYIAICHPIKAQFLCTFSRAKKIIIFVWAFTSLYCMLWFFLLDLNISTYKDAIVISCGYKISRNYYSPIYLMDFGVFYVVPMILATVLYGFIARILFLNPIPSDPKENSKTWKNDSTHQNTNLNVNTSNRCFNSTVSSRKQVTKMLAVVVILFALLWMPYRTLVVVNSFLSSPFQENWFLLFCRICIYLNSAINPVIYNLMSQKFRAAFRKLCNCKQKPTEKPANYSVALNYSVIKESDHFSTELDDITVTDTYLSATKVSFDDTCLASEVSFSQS
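Enhancer read-out: after compound pinning and an initial kinetic agonist-mode read, an EC20 of TRH (10 nM final) was injected and fluo-8 calcium signal (Ex 480/Em 530) followed at 1 s/cycle for 100 cycles in TRHR-expressing cells.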
TRHR agonist: qHTS for Small Molecule Agonists and Allosteric Enhancers of Human TRH Receptor: Primary Screen for Agonists. activation, % at 2 µM. AID 493084, 2011. hit rate 0.18% among 360,000. Thyrotropin-releasing hormone receptor (Homo sapiens), P34981. TRHR cells, calcium flux fluo-8, FDSS agonist mode; note: 0% is about no effect
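In this calcium-flux screen, cells bearing human TRHR are dye-loaded with fluo-8, baselined for 10 cycles, then exposed to library compounds; positive kinetic calcium responses during the agonist phase mark hits, with TRH as control.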
* hit, by the source's call; · = not tested or not shown; ! = not active in a repeat. Cut-off read from the data, not from the text of the source, unless noted: active = activation above about 30%; inactive = the rest.

SMILES	D1 ag	D1 antagonist	D1 potentiator	TRHR enhancer	TRHR agonist
CCNC(=O)C(=O)Nc1ccc(OC)c(Cl)c1	12	-14	-4	-5	0
CCN(CCCNC(=O)CN1N=C(c2ccc(OC)cc2)CCC1=O)c1cccc(C)c1	0	-40*	-4	-6	-1
CS(=O)(=O)N1CCCC(C(=O)Nc2ccccc2)C1 (stereo unspecified)	3	-5	-2	32*	0
Cc1ccccc1CNS(=O)(=O)c1c(C)[nH]c(C)c1C(=O)N1CCCCC1	2	-3	0	-4	0
C=CCc1cc(C=O)cc(OC)c1OCc1ccc(Cl)cc1	6	-1	-11	-8	0
COc1ccc(C(=O)Nc2cccc(NC(=O)c3cccs3)c2)cc1OC	1	-18	-6	7	1
Cc1ccc(S(=O)(=O)N2CCN(Cc3ccco3)CC2)c(C)c1	4	-8	38*	-6	0
NC(=S)N/N=C/c1coc2c(ccc3ccccc32)c1=O	0	-3	-4	3	-1
CCCCn1c(CCc2ccccc2)nc2cc3[nH]c(=O)c(C(C)C)nc3cc21	2	-82*	-17	-1	0
COc1ccc(C(=O)Nc2ccc(F)cc2F)cc1OC	0	2	-6	-3	0
CN(C(=O)CC1C(=O)NCCN1Cc1ccc(F)c(F)c1)C1CCOCC1 (stereo unspecified)	3	-42*	-3	-1	0
Cc1ccc(S(=O)(=O)N2CCC(C(=O)Nc3ccc(C)c(Cl)c3)CC2)cc1	14	-39*	-5	6	-1
CCN(CC)CCNC(=O)c1ccc(NC(=O)c2cc(-c3ccco3)nc3ccccc23)cc1	2	-40*	1	-5	1
C=CCn1cc(C(=O)N2CCN(C)CC2)c(=O)c2cc(S(=O)(=O)N3CCCC3)ccc21	3	-2	·	-3	0
CCCCOc1ccc(Cn2c(=O)oc3ccc(C)cc32)cc1	12	-79*	-8	-2	3
CCCCOC(=O)c1c(C)oc2ccc(NS(=O)(=O)c3ccc(F)cc3C)cc12	5	-10	-5	-3	1
OC(c1cc(-c2ccc(Cl)cc2)nc2ccccc12)C1CCCCN1 (stereo unspecified)	7	-23	-2	10	2
CC(NC(=O)c1ccco1)C(=O)N1CCN(c2ccccc2)CC1 (stereo unspecified)	0	-29	-2	-3	1
Cc1ccccc1S(=O)(=O)Cc1ccc(C(=O)NCCCN2CCCC2)o1	2	3	-6	2	0
COCCNC(=O)c1c(N)n(-c2ccccc2)c2nc3ccccc3nc12	3	-1	9	1	0
COc1ccccc1NC(=S)N(Cc1ccccc1)Cc1cccs1	12	-54*	-2	11	0
N#CC(C#N)=C1C=C2C=C(N3CCOCC3)CCC2CC1 (stereo unspecified)	522*	10	17	-20	231*
COc1ccc2c(c1)C(C)=CC(C)(C)N2S(=O)(=O)c1ccc(Br)cc1	2	-30*	-2	-10	0
C/C(=N\NS(=O)(=O)c1ccccc1)c1ccccc1	1	2	0	4	0
O=C(NCCc1ccccc1)C1COc2ccccc2C1 (stereo unspecified)	3	-7	-3	-2	0
SMILES	D1 ag	D1 antagonist	D1 potentiator	TRHR enhancer	TRHR agonist
COc1ccc(N2CCN(C(=O)Cn3cnc4nc5c(cc4c3=O)CCCC5)CC2)cc1	4	-31*	-4	5	-1
Cc1ccc(NC(=O)C2(c3ccc([N+](=O)[O-])cc3)CCCC2)cc1	23	3	5	33*	5
CSc1ccc(CN2CCN(Cc3ccc([N+](=O)[O-])cc3)CC2)cc1	8	-37*	-12	-2	0
Cc1ccccc1NC(=O)Cn1nc(C(F)(F)F)cc1C1CC1	3	3	0	1	0
Cc1nn(CCCC(=O)NCc2ccccc2)c(=O)c2cc3sccc3n12	-2	-32*	1	2	0
COc1cccc(CNS(=O)(=O)/C=C/c2ccc(OC)c(OC)c2)c1	0	16	3	-4	0
COc1ccc(NC(=O)Nc2nc(C)cc(C)n2)c(OC)c1	1	-34*	-12	-6	1
Cc1cccc(NC(=O)NC2CCCCCCC2)c1	12	-34*	-6	3	1
N#CC1=C(N)Oc2n[nH]c(-c3ccccn3)c2C1c1c(F)cccc1Cl (stereo unspecified)	2	-31*	-7	-9	-1
CC1(OC(=O)C2CCCC2)C(=O)C=C2C=C(c3ccsc3)N(CC3CC3)C=C2C1=O (stereo unspecified)	8	-33*	-3	8	0
CN1CCN(S(=O)(=O)c2cccc(C(=O)Nc3nc(-c4ccccc4)cs3)c2)CC1	15	-32*	-5	9	-1
Cc1ccc(NC(=O)Cc2ccc3c(c2)CCCC3)cc1C	3	-31*	0	1	0
O=C(COc1ccc(Br)cc1CNCCc1ccccc1)NCc1ccccc1	28	·	-8	-3	2
O=C(CNc1ccc2ccccc2c1)N/N=C/c1ccc(OC(=O)/C=C/c2ccco2)cc1	1	11	-5	3	0
Cc1cc(C)cc(NC(=O)CCC(=O)N2CCSc3ccccc32)c1	1	-58*!	-2	2	0
C#CCOc1c(Cl)cc(/C=N/O)cc1OC	0	-62*	-1	1	-1
C/C(=N\NC(=O)c1nn(C)c(C)c1Br)c1ccc(NC(=O)c2ccoc2C)cc1	2	-2	0	31*	-1
Brc1ccc(-c2noc(COc3ccc4ccccc4c3)n2)o1	27	-52*	-7	15	0
COc1cc(S(=O)(=O)Nc2ccccc2C(=O)N2CCCC2)ccc1NC(C)=O	6	3	-5	4	0
Cc1ccc(NC(=O)C2CCCN(S(=O)(=O)c3c(C)n[nH]c3C)C2)cc1C (stereo unspecified)	1	-10	-3	-3	1
CCCCN(CCCC)CCNC(=O)c1cc(=O)[nH]c2ccc(S(=O)(=O)N3CCCCCC3)cc12	-2	11	-1	6	0
COc1ccc(CCNC(=O)c2ccc(CS(=O)(=O)c3ccc(C)cc3)o2)cc1OC	8	-31*!	1	-6	-1
CN(C)Cc1ccccc1COc1ccccc1	3	26	4	0	0
CC(C)(C)C(=O)O/N=C(\N)Cc1ccc(-c2csnn2)cc1	1	0	-4	13	-1
